# Test results as given in PMC7862700, “An all-to-all approach to the identification of sequence-specific readers for epigenetic DNA modifications on cytosine”.
# What was measured:
# Experiment in all cases: DAPPL (digital affinity profiling via proximity ligation, sequencing); 10 mM Tris-HCl pH 7.5, 50 mM NaCl, 1 mM DTT, 4% glycerol, room temperature, 30 min; GST-TFs on glutathione beads, 16-mer random dsDNA library, 0.1% formaldehyde crosslink after washing; high values mean tight binding
# Settings in all cases: protein: recombinant; tags: N-terminal GST; dsDNA, one strand shown
# ELK1 = target: T1, ELK1 (Homo sapiens, UniProt P19419 1-428)
# T1 sequence: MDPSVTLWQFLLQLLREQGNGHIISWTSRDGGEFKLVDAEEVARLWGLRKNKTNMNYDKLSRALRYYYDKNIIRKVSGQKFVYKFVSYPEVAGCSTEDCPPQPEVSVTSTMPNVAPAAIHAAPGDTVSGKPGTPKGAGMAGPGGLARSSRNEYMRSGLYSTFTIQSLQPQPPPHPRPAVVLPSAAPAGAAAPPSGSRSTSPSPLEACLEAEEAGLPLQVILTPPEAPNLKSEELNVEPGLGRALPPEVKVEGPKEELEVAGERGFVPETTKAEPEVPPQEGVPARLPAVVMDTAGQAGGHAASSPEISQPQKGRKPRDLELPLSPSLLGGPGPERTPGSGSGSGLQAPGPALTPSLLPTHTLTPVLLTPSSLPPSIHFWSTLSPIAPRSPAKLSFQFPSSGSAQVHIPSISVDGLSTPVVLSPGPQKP
# In short: (§1)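 Binding signal is each hexamer's read frequency for a factor divided by its frequency in the tag-only sample. The factors were GST-fused human transcription factors from yeast, captured on glutathione beads, DNA-barcoded and pooled with that sample. Pools were incubated with 200 nmole of a random double-stranded 16-mer DNA library in Tris/NaCl/DTT/glycerol buffer at room temperature for 30 min, then washed, crosslinked with 0.1% formaldehyde, proximity-ligated with BsaI/T4 ligase (1 h, 37 °C), PCR-amplified and sequenced on an Illumina NextSeq500.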
# ERG = target: T2, ERG (Homo sapiens, UniProt P11308 1-479)
# T2 sequence: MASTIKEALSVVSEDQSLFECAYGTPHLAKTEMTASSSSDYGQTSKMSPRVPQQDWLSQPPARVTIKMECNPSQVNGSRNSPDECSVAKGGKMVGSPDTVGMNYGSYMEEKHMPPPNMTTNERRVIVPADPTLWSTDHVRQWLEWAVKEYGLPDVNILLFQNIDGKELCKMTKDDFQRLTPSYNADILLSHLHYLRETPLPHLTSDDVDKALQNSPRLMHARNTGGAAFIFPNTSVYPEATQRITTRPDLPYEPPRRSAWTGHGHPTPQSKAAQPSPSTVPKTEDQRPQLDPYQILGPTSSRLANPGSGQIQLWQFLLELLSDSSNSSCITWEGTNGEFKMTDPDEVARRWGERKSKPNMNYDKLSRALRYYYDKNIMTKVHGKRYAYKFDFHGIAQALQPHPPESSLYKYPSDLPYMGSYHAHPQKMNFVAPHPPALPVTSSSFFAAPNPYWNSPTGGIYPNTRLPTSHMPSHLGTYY
# In short: as §1
# ELF1 = ELF1 (Homo sapiens, UniProt P32519 1-619)
# In short: as §1
# EHF = target: T3, EHF (Homo sapiens, UniProt Q9NZC4 1-300)
# T3 sequence: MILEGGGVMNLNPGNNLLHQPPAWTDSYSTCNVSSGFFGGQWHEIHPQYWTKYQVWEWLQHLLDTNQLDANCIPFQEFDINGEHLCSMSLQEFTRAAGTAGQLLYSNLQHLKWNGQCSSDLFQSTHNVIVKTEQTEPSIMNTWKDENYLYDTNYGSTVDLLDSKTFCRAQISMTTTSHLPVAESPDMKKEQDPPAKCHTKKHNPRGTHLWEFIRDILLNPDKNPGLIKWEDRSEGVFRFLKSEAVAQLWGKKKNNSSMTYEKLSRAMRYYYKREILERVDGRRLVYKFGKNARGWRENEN
# In short: as §1
# SPIB = SPIB (Homo sapiens, UniProt Q01892 1-262)
# In short: as §1
# FEV = target: T4, FEV (Homo sapiens, UniProt Q99581 1-238)
# T4 sequence: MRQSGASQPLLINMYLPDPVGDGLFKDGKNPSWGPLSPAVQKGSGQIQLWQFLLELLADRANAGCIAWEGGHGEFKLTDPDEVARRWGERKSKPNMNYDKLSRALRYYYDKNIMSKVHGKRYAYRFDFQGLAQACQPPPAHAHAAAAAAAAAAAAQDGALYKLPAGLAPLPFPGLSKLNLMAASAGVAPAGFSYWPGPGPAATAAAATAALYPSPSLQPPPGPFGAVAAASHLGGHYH
# In short: as §1
# ETV5 = ETV5 (Homo sapiens, UniProt P41161 1-510)
# In short: as §1
# ELF4 = ELF4 (Homo sapiens, UniProt Q99607 1-663)
# In short: as §1
# ELK4 = target: T5, ELK4 (Homo sapiens, UniProt P28324-2 1-405)
# T5 sequence: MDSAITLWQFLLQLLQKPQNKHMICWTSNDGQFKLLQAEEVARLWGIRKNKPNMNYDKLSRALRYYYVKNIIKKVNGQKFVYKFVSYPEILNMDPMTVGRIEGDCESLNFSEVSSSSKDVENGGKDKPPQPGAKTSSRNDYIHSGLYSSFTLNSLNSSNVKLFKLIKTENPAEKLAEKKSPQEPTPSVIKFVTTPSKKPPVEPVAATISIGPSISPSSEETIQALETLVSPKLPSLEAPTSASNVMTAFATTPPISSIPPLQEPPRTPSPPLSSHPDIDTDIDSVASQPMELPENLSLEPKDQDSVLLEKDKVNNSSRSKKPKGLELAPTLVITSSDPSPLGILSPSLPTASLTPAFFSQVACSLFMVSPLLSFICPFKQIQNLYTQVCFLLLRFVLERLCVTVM
# In short: as §1
# ETV2 = target: T6, ETV2 (Homo sapiens, UniProt O00321 1-342)
# T6 sequence: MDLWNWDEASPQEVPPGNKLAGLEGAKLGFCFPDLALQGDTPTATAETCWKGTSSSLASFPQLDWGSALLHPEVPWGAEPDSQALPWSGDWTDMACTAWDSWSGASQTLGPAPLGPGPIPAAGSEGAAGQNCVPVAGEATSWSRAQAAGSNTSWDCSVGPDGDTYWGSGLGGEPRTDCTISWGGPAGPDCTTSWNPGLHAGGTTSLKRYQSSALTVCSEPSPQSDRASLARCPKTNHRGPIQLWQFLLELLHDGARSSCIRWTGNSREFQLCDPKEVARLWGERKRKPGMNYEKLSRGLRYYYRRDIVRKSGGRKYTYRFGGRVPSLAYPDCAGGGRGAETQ
# In short: as §1
# ELF3 = target: T7, ELF3 (Homo sapiens, UniProt P78545 1-371)
# T7 sequence: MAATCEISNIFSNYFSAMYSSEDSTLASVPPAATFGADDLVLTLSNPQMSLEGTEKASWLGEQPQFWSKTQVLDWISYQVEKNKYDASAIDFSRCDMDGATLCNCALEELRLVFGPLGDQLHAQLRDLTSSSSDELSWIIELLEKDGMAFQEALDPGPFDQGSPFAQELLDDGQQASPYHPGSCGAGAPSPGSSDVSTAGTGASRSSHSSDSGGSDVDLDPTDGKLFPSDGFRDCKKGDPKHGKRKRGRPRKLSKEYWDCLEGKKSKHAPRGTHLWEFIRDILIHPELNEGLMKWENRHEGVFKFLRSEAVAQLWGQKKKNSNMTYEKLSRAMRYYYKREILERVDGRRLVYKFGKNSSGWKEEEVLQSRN
# In short: as §1
# ETV1 = ETV1 (Homo sapiens, UniProt P50549 1-477)
# In short: as §1
# ERF = target: T8, ERF (Homo sapiens, UniProt P50548 1-548)
# T8 sequence: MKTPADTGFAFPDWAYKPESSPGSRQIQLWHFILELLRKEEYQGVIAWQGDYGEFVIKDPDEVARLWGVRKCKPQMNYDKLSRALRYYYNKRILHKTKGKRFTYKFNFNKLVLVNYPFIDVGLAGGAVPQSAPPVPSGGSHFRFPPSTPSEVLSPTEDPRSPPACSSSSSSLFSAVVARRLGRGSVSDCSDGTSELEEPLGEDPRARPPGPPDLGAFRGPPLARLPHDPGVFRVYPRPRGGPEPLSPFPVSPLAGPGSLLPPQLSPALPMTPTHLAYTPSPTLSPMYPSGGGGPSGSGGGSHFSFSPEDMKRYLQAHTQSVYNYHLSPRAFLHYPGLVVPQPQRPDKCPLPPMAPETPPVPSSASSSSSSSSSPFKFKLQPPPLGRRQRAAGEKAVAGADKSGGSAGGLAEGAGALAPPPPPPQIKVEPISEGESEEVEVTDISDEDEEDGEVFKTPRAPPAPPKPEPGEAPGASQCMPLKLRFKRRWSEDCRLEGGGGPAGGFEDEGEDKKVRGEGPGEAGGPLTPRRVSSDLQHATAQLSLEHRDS
# In short: as §1
# ETV3L = target: T9, ETV3L (Homo sapiens, UniProt Q6ZN32 1-361)
# T9 sequence: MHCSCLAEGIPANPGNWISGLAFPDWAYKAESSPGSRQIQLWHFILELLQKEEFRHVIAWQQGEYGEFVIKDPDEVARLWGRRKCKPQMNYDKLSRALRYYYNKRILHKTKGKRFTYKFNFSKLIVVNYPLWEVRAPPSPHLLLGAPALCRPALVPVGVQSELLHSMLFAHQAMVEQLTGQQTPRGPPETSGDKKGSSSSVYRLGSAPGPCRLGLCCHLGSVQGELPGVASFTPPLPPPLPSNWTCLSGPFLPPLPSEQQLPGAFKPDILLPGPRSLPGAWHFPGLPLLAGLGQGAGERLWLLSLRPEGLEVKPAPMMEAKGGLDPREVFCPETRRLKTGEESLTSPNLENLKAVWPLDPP
# In short: as §1
# ETS2 = target: T10, ETS2 (Homo sapiens, UniProt P15036 1-469)
# T10 sequence: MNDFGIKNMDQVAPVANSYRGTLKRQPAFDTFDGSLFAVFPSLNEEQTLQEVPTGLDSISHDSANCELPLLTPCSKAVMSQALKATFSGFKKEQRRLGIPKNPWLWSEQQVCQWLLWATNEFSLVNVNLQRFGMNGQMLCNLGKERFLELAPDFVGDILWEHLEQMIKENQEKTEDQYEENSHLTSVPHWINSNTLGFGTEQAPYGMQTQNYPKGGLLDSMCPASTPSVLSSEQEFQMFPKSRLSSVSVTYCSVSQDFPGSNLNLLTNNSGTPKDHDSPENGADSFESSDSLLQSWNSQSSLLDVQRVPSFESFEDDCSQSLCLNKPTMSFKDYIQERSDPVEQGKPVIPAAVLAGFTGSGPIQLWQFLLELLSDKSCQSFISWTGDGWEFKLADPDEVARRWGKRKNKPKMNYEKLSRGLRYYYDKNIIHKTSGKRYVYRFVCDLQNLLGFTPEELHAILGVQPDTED
# In short: as §1
# SPDEF = target: T11, SPDEF (Homo sapiens, UniProt O95238 1-335)
# T11 sequence: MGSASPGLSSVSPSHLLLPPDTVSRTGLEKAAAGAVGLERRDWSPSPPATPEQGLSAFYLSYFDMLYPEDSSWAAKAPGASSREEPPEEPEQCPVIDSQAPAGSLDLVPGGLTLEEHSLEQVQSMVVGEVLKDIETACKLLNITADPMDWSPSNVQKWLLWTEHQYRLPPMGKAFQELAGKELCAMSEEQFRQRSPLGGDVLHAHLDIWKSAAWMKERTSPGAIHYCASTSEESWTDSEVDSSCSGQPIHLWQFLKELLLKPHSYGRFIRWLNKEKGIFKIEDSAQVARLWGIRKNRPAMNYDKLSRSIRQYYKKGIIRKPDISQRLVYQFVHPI
# In short: as §1
# ETV7 = target: T12, ETV7 (Homo sapiens, UniProt Q9Y603 1-341)
# T12 sequence: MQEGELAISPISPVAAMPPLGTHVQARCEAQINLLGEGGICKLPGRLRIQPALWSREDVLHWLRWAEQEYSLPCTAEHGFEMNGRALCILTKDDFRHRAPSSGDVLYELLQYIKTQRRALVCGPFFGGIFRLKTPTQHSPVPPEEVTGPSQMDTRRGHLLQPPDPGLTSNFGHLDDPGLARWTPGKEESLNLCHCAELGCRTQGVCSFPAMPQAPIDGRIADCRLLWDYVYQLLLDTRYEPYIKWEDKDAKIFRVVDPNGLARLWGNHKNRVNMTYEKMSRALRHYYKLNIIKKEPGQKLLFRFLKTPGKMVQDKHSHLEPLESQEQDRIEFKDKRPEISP
# In short: as §1
# ETV3 = target: T13, ETV3 (Homo sapiens, UniProt P41162-2 1-143)
# T13 sequence: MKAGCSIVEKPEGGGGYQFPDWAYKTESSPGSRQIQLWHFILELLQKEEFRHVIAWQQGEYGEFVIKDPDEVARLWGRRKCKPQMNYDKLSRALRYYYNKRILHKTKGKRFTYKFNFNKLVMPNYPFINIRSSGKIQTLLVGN
# In short: as §1
# ETV6 = ETV6 (Homo sapiens, UniProt P41212 1-452)
# In short: as §1
# Chain of ETV6 (P41212 whole entry): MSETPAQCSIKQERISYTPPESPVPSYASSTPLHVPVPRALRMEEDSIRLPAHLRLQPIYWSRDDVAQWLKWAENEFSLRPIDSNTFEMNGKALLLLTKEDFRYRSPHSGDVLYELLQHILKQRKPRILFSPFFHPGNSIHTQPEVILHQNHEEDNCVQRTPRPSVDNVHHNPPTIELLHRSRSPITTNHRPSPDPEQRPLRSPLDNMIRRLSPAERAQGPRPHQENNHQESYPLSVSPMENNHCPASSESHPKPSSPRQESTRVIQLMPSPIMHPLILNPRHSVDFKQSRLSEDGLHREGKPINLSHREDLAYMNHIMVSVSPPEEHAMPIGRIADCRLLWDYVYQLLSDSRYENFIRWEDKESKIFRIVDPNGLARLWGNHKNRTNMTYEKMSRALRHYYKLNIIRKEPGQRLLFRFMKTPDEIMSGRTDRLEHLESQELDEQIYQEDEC
# Chain of ETV1 (P50549 whole entry): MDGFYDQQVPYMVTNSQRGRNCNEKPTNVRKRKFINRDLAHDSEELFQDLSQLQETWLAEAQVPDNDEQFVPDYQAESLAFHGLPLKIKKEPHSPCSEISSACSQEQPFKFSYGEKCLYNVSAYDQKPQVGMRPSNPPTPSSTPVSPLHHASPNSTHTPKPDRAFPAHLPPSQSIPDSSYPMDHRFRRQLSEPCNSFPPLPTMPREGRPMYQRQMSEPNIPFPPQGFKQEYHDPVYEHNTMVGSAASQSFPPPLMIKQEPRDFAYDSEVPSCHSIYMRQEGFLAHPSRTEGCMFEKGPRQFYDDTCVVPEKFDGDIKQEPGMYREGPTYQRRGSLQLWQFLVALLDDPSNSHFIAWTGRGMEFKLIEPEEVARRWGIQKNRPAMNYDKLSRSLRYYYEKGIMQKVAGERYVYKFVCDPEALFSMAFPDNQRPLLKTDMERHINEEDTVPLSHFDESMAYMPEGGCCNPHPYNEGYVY
# Chain of ETV5 (P41161 whole entry): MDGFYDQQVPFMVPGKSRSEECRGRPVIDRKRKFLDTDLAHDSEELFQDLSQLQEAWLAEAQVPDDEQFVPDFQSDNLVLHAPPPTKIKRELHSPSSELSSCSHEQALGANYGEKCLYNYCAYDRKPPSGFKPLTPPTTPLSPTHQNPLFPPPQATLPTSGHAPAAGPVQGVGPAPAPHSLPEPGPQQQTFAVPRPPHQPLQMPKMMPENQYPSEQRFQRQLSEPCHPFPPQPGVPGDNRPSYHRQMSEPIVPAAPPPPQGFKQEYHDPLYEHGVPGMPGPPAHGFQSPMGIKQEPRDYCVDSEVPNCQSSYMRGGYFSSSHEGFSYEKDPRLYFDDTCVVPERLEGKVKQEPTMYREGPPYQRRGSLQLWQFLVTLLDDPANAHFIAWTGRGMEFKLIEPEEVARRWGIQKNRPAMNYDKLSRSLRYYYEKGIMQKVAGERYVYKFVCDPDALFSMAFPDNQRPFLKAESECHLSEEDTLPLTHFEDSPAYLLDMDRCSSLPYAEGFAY
# Chain of ELF1 (P32519 whole entry): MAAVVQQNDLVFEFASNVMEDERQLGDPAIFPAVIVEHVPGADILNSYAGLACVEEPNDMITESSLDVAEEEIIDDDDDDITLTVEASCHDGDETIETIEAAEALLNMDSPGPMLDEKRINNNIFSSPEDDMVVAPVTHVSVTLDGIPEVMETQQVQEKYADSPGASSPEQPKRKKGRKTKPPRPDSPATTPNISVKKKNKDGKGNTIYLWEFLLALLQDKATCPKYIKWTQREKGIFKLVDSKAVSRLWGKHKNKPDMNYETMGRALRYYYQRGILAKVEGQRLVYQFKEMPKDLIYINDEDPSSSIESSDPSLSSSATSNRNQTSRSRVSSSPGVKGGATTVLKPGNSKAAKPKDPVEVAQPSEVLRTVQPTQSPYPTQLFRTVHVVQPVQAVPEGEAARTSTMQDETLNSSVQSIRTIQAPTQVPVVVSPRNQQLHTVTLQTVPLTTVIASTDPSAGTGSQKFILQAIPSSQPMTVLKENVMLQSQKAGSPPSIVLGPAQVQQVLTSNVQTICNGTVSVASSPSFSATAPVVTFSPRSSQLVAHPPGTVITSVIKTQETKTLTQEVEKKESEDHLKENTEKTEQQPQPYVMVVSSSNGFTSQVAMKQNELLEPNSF
# Chain of ELF4 (Q99607 whole entry): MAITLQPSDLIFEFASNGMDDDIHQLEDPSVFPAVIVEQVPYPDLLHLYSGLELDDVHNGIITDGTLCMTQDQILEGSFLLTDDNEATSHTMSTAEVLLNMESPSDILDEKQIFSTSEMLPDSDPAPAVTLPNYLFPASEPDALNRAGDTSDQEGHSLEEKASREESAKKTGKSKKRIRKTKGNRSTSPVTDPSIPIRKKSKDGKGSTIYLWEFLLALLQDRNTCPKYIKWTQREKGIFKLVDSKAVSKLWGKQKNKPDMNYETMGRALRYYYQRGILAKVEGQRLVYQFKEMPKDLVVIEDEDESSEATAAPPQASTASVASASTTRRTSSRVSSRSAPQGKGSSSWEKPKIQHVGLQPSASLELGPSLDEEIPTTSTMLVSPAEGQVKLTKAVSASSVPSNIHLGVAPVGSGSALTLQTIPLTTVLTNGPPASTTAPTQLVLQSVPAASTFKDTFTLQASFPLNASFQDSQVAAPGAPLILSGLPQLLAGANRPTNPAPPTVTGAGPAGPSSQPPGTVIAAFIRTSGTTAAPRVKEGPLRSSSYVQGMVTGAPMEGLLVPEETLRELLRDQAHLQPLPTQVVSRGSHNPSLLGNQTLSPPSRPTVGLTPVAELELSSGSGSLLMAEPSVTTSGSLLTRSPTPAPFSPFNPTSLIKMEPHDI
# Chain of SPIB (Q01892 whole entry): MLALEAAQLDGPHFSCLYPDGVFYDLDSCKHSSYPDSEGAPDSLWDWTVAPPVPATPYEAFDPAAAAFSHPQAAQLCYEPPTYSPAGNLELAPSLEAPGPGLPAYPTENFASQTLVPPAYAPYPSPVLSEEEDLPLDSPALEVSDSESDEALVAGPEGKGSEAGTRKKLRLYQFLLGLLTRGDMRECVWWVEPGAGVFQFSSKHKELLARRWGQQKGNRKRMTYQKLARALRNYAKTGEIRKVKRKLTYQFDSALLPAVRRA
sequence,measurement,setting,value
CCCCTA,binding signal,ELK1,"1.07 fold enrichment (6-mer frequency, TF over GST control)"
same,binding signal,ERG,"1.05 fold enrichment (6-mer frequency, TF over GST control)"
same,binding signal,ELF1,"1.18 fold enrichment (6-mer frequency, TF over GST control)"
same,binding signal,EHF,"1.17 fold enrichment (6-mer frequency, TF over GST control)"
same,binding signal,SPIB,"1.08 fold enrichment (6-mer frequency, TF over GST control)"
same,binding signal,FEV,"1.13 fold enrichment (6-mer frequency, TF over GST control)"
same,binding signal,ETV5,"1.07 fold enrichment (6-mer frequency, TF over GST control)"
same,binding signal,ELF4,"1.2 fold enrichment (6-mer frequency, TF over GST control)"
same,binding signal,ELK4,"1.3 fold enrichment (6-mer frequency, TF over GST control)"
same,binding signal,ETV2,"1.06 fold enrichment (6-mer frequency, TF over GST control)"
same,binding signal,ELF3,"1.3 fold enrichment (6-mer frequency, TF over GST control)"
same,binding signal,ETV1,"1.07 fold enrichment (6-mer frequency, TF over GST control)"
same,binding signal,ERF,"1.04 fold enrichment (6-mer frequency, TF over GST control)"
same,binding signal,ETV3L,"1.13 fold enrichment (6-mer frequency, TF over GST control)"
same,binding signal,ETS2,"1.05 fold enrichment (6-mer frequency, TF over GST control)"
same,binding signal,SPDEF,"1.07 fold enrichment (6-mer frequency, TF over GST control)"
same,binding signal,ETV7,"1.06 fold enrichment (6-mer frequency, TF over GST control)"
same,binding signal,ETV3,"1.06 fold enrichment (6-mer frequency, TF over GST control)"
same,binding signal,ETV6,"1.22 fold enrichment (6-mer frequency, TF over GST control)"
